Records with an inconclusive call do not appear. Activity calls are given as the source filed them. Calls come from the whole dose curve; as a rule, active = well fitted curve in the direction sought with a large enough effect in the repeat runs; inconclusive = weak or mixed curves; inactive = no such curve, though single readings can be large; an effect the other way counts as inactive or inconclusive.
Legend:
[1] = qHTS RealTime-Glo MT Cell Viability Assay in HEK293 cells - 16 hour (AID 1224872); note: top concentration of the series differs between compounds; nearly all actives have a fitted effect of over 50% in size
Outline: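 Cells + reagent dispensed (600 cells/well, HEK293) → 5 h at 37 C/5% CO2 → 23 nL compound in DMSO pinned → 40 h at 37 C → luminescence read at 0, 8, 16, 24, 32, 40 h.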

[2] = qHTS RealTime-Glo MT Cell Viability Assay in HepG2 cells - 8 hour (AID 1224873); note: nearly all actives have a fitted effect of over 55% in size
Outline: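 Real-time viability: cells seeded at 600 per well together with NanoLuc and cell-permeant prosubstrate, compounds added after 5 h incubation. Luminescence tracked at 0, 8, 16, 24, 32 and 40 h of exposure.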

[3] = qHTS RealTime-Glo MT Cell Viability Assay in HEK293 cells - 40 hour (AID 1224874); details: RealTime-Glo luminescence; max response: hits give low values; note: nearly all actives have a fitted effect of over 50% in size
Outline: (§1)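 HEK293 cells mixed with RealTime-Glo reagents (NanoLuc plus cell-permeant prosubstrate) at 600 cells/well, preincubated 5 h at 37 C/5% CO2, then given 23 nL compound in DMSO. Nonlytic luminescence from viable cells was read at 0, 8, 16, 24, 32 and 40 h.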

[4] = A CellTox Green Cytotoxicity Assay to monitor cytotoxicity in HEK293 cells - 24 hour (AID 1224875); note: series mostly up to about 77 µM; nearly all actives have a fitted effect of over 45% in size
Outline: (§2)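 HEK293 cells premixed with CellTox Green dye were seeded at 600 cells/well and left 5 h at 37 C/5% CO2 before pin transfer of 23 nL compound in DMSO. Fluorescence from dye bound to dead-cell DNA was read during 40 h treatment.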

[5] = A CellTox Green Cytotoxicity Assay to monitor cytotoxicity in HepG2 cells - 16 hour (AID 1224876); note: nearly all actives have a fitted effect of over 45% in size
Outline: (§3)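 HepG2 cells were seeded together with the CellTox Green dye at 600 cells/well, left 5 h at 37 C/5% CO2, then given compounds in DMSO. Fluorescence from dye bound to dead-cell DNA was read repeatedly over 40 h of treatment at 37 C.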

[6] = qHTS RealTime-Glo MT Cell Viability Assay in HepG2 cells - 32 hour (AID 1224877); note: nearly all actives have a fitted effect of over 55% in size
Outline: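 Real-time, nonlytic viability: 600 HepG2 cells/well mixed with NanoLuc enzyme plus prosubstrate; 5 h settle, compound (DMSO) added by pintool; luminescence monitored over 40 h at 37 C.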

[7] = A CellTox Green Cytotoxicity Assay to monitor cytotoxicity in HepG2 cells - 24 hour (AID 1224878); note: nearly all actives have a fitted effect of over 45% in size
Outline: as §3

[8] = A CellTox Green Cytotoxicity Assay to monitor cytotoxicity in HepG2 cells - 40 hour (AID 1224879); note: nearly all actives have a fitted effect of over 40% in size
Outline: as §3

[9] = qHTS RealTime-Glo MT Cell Viability Assay in HEK293 cells - 0 hour (AID 1224880); note: top concentration of the series differs between compounds; nearly all actives have a fitted effect of over 45% in size
Outline: as §1

[10] = A CellTox Green Cytotoxicity Assay to monitor cytotoxicity in HEK293 cells - 32 hour (AID 1224881); note: nearly all actives have a fitted effect of over 40% in size
Outline: as §2
% is set by controls: 0 for no effect and ±100 for the full control effect.

CCCCOC(=O)CCC(C)=O
inactive: Potency [1] | outcome [2] | max response [3] -4.42% | outcome [4] | outcome [5] | Potency [6] | outcome [7] | Potency [8] | Potency [9] | outcome [10]

CC[N+](C)(CC)CCOC(=O)C1c2ccccc2Oc2ccccc21
inactive: Potency [1] | outcome [2] | max response [3] 3.05% | outcome [4] | outcome [5] | Potency [6] | outcome [7] | Potency [8] | Potency [9]

c1ccc(Cc2ccccc2)cc1
inactive: Potency [1] | outcome [2] | max response [3] -0.7% | outcome [4] | outcome [5] | Potency [6] | outcome [7] | Potency [8] | Potency [9]

NO
inactive: Potency [1] | outcome [2] | max response [3] -12.7% | outcome [4] | outcome [5] | Potency [6] | outcome [7] | Potency [8] | Potency [9] | outcome [10]

CCOCC(C)O (stereo not given)
inactive: Potency [1] | outcome [2] | max response [3] -1.56% | outcome [4] | outcome [5] | Potency [6] | outcome [7] | Potency [8] | Potency [9]

CC(C)[C@H]1CC[C@@H](C)CC1=O
inactive: Potency [1] | outcome [2] | max response [3] -1.73% | outcome [4] | outcome [5] | Potency [6] | outcome [7] | Potency [8] | Potency [9]

CCCCCCCC1CCCC1=O (stereo not given)
inactive: Potency [1] | outcome [2] | max response [3] 18.6% | outcome [4] | outcome [5] | Potency [6] | outcome [7] | Potency [8] | Potency [9]

CC1=NN(c2cc(S(=O)(=O)O)ccc2Cl)C(=O)C1N=Nc1ccccc1 (stereo not given)
inactive: Potency [1] | outcome [2] | max response [3] 8.94% | outcome [4] | outcome [5] | Potency [6] | outcome [7] | Potency [8] | Potency [9]

CC(CO)(CO)[N+](=O)[O-]
inactive: Potency [1] | outcome [2] | max response [3] 3.85% | outcome [4] | outcome [5] | Potency [6] | outcome [7] | Potency [8] | Potency [9] | outcome [10]

CC(=O)c1ccccc1[N+](=O)[O-]
inactive: Potency [1] | outcome [2] | max response [3] 21.1% | outcome [4] | outcome [5] | Potency [6] | outcome [7] | Potency [8] | Potency [9]

CCC(=O)OCc1ccccc1
inactive: Potency [1] | outcome [2] | max response [3] -6.18% | outcome [4] | outcome [5] | Potency [6] | outcome [7] | Potency [8] | Potency [9] | outcome [10]

CO[C@@]1(NC(=O)C(C(=O)O)c2ccc(O)cc2)C(=O)N2C(C(=O)O)=C(CSc3nnnn3C)CO[C@@H]21 (stereo not given in full)
inactive: Potency [1] | outcome [2] | max response [3] 11.1% | outcome [4] | outcome [5] | Potency [6] | outcome [7] | Potency [8] | Potency [9] | outcome [10]

NC(=O)NC1N=C([O][Al])NC1=O (stereo not given)
inactive: Potency [1] | outcome [2] | max response [3] 1.53% | outcome [4] | outcome [5] | Potency [6] | outcome [7] | Potency [8] | Potency [9]

CC(=O)NC(=O)c1ccccc1O
inactive: Potency [1] | outcome [2] | max response [3] 7.94% | outcome [4] | outcome [5] | Potency [6] | outcome [7] | Potency [8] | Potency [9]

c1coc(CNc2ncnc3nc[nH]c23)c1
inactive: Potency [1] | outcome [2] | max response [3] -15.6% | outcome [4] | outcome [5] | Potency [6] | outcome [7] | Potency [8] | Potency [9] | outcome [10]

CCCCCCC#CC(=O)OC
inactive: Potency [1] | outcome [2] | max response [3] 11.4% | outcome [4] | outcome [5] | Potency [6] | outcome [7] | Potency [8] | Potency [9]

CO[C@@]1(NC(=O)CSC[C@@H](N)C(=O)O)C(=O)N2C(C(=O)O)=C(CSc3nnnn3C)CS[C@@H]21
inactive: Potency [1] | outcome [2] | max response [3] -2.75% | outcome [4] | outcome [5] | Potency [6] | outcome [7] | Potency [8] | Potency [9] | outcome [10]

CC(C)(CCC(=O)O)C(=O)O
inactive: Potency [1] | outcome [2] | max response [3] 0.835% | outcome [4] | outcome [5] | Potency [6] | outcome [7] | Potency [8] | Potency [9] | outcome [10]

CC(C)c1ccc2ncccc2c1
inactive: Potency [1] | outcome [2] | max response [3] -0.522% | outcome [4] | outcome [5] | Potency [6] | outcome [7] | Potency [8] | Potency [9] | outcome [10]

CC(C)COC(=O)c1ccc(N)cc1
inactive: Potency [1] | outcome [2] | max response [3] -12.8% | outcome [4] | outcome [5] | Potency [6] | outcome [7] | Potency [8] | Potency [9] | outcome [10]

CCCCCCCCCCCCCCC(=O)O
inactive: Potency [1] | outcome [2] | max response [3] 23.9% | outcome [4] | outcome [5] | Potency [6] | outcome [7] | Potency [8] | Potency [9] | outcome [10]

C=CN1CCCCCC1=O
inactive: Potency [1] | outcome [2] | max response [3] 3.47% | outcome [4] | outcome [5] | Potency [6] | outcome [7] | Potency [8] | Potency [9] | outcome [10]
